Dicer processing – blocks human Dicer maturation of pre-miR-21; 47,000 compounds, 6% hits; cat-ELCCA pre-miR-21 Dicer processing, chemiluminescence; active compounds read high; z-score at 25 µM; in the data active = z-score above about 3, passing the limit was not always enough;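 also: plate controls were vehicle for no effect and no enzyme for full effect; higher signal means more uncleaved substrate so more Dicer inhibition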
An asterisk follows results filed as active. The sample as a whole holds a higher share of hits than the screen did.

SMILES	Dicer processing
COc1ccc(-c2csc(Nc3ncccn3)n2)cc1OC	0.07
O=C(CSc1nc2ccccc2nc1N1CCOCC1)Nc1ccccc1F	1.7
C#CC(O)(c1ccccc1)c1ccccc1	0.09
FC(F)(F)c1csc(N/N=C/c2ccc(Cl)cc2)n1	-0.65
O=C(O)C(=O)NCC1COc2ccccc2O1 (stereo not drawn)	0.15
CCOC(=O)n1c(=O)oc2cc(S(=O)(=O)Nc3ccc(C)cc3)ccc21	1.1
COc1ccc2c(c1)-c1nc(NC(=O)c3ccco3)sc1CC2	5*
Cc1nc2ccccc2n1-c1ccccc1	-1.5
Cc1cc(=S)nc(-c2ccccn2)[nH]1	6.9*
CCC(=O)NC(Nc1ccc(O)cc1)(C(F)(F)F)C(F)(F)F	5.4
O=c1c(-c2nc3ccccc3s2)coc2c(CN3CCCCC3)c(O)ccc12	0.4
O=C(c1ccc(Cl)cc1)c1cc2ccccc2o1	-0.66
CCOC(=O)C(NC(=O)c1ccccc1Cl)(Nc1ccccn1)C(F)(F)F (stereo not drawn)	3.4*
CC1=CC(C)(C)N(C(=O)COc2nc3ccccc3s2)c2ccccc21	-0.77
COc1cc2c(cc1OC)C(c1ccc(F)cc1)C1=C(CC(C)(C)CC1=O)N2 (stereo not drawn)	2
COC(=O)C1=C(C)NC2=C(C(=O)CCC2)C1c1ccc(Br)cc1 (stereo not drawn)	-0.9
Cn1cnnc1SCC(=O)N1c2ccccc2CCc2ccccc21	0.92
Cc1cc(C)c2c(N)c(C(=O)O)sc2n1	6.9
COc1ccccc1N1CCn2c1nc1c2c(=O)n(CC(=O)O)c(=O)n1C	-0.15
CCOc1ccc(C2Nc3ccccc3NC3=C2C(=O)CC(c2ccccc2)C3)cc1 (stereo not drawn)	3.6*
Cn1nc(C(C)(C)C)cc1NC(=O)Nc1ccc(OCc2ccccc2)cc1	4.3*
Cc1ccc2oc3c(c(=O)c2c1)C(c1ccc(O)cc1)N(c1nccs1)C3=O (stereo not drawn)	0.45
CCOC(=O)C1=C(Nc2ccc(Cl)cc2)C(=O)N(C(C)(C)C)C1	-2
O=C1CC(c2ccccc2)C(=O)N1c1cc(Cl)cc(Cl)c1 (stereo not drawn)	5.3*
COc1cccc(C2C(C#N)=C3N=C(N)c4ccccc4N3C3=C2C(=O)CC(C)(C)C3)c1 (stereo not drawn)	1.9
SMILES	Dicer processing
Cc1ccc(C(=O)CC2(O)C(=O)N(Cc3ccc(Cl)cc3)c3ccccc32)cc1 (stereo not drawn)	2.7
O=C1c2cccc3cccc(c23)C(=O)N1CC(=O)N1CCc2ccccc21	3.8*
CC(C)c1ccc(NCN2C(=O)c3ccccc3C2=O)cc1	2.8
COc1ccc(C(=O)CC2(O)C(=O)N(CN3CCOCC3)c3ccc(Br)cc32)cc1 (stereo not drawn)	42
CCOC(=O)c1c(C)n(-c2ccc(OC)cc2)c2ccc(O)cc12	4.7*
COc1ccc(Cc2nnc(SCC(=O)O)o2)cc1	-0.14
COCOc1ccc(C(=O)O)cc1OC	-0.83
COc1ccc2c(c1)CCc1sc(NC(C)=O)nc1-2	3.5*
Cc1c(C(=O)NN)nn(-c2ccc(C(C)(C)C)cc2)c(=O)c1C#N	-0.76
O=C1CC(c2ccccc2)CC2=C1C(c1cccnc1)Nc1ccccc1N2 (stereo not drawn)	0.31
O=C1CCCc2c1cc(C(=O)NC1CCSC1=O)c(=O)n2-c1ccccc1 (stereo not drawn)	1.2
Cc1nc(C(F)(F)F)c(C(=O)O/N=C(\N)c2ccc(Cl)cc2)s1	6.9
CCCCCNc1ncnc2c1sc1nc3c(cc12)COC(C)(C)C3	1.8
CCNc1nc(-c2ccccc2)cs1	3.3*
O=C(Nc1ccc(F)cc1)c1ccccc1N=Cc1ccccc1O	-0.11
Cc1n[nH]c(=O)c2noc(/C=C/c3ccsc3)c12	-1.1
Cn1nc(-c2ccccc2)cc1NC(=O)Nc1ccc(C(C)(C)C)cc1	1
CS(=O)c1ccc(Oc2ccc(C(F)(F)F)cc2[N+](=O)[O-])cc1 (stereo not drawn)	0.25
Cc1ccc2nc(S/C=C\C(=O)c3ccccc3)[nH]c2c1	-1.9
CC(C)(C)OC(=O)N1CCC(CNS(=O)(=O)c2ccc3c(c2)OCCO3)CC1	0.12
CC1(C)Cc2nc3sc4c(NCC5CCCO5)ncnc4c3cc2CO1 (stereo not drawn)	5.7*
Nc1nc(-c2ccc3c(c2)CCC3)cc(C(F)(F)F)n1	-0.7
N/C(=N\S(=O)(=O)c1cc(Cl)c(Oc2ccc([N+](=O)[O-])cc2Cl)c(Cl)c1)c1ccccn1	2.1
O=C(CSc1nc2ccccc2nc1N1CCOCC1)Nc1cccc(Br)c1	3.2*
CCC(Sc1nnc2c3ccccc3n(C)c2n1)C(=O)Nc1nnc(C)s1 (stereo not drawn)	-0.49
SMILES	Dicer processing
O=S(=O)(c1ccc(Cl)cc1)c1ccc(N=Cc2ccccc2O)cc1Cl	1.5
COc1cc(-c2cc3c(c(N)c2C#N)c(=O)oc2ccccc23)cc(OC)c1OC	3.7*
Cc1ncc(C(=O)O)c2ccccc12	-0.16
CN(C)c1ccc(/C=C/C2=Nc3ccccc3C2(C)C)cc1	-1.1
O=C(CC1SC(=Nc2ccccc2)NC1=O)Nc1ccccc1Cl (stereo not drawn)	-0.66
O=C(Nc1ccc(-c2ccccn2)s1)N1CCOCC1	-0.4
COc1ccc(-c2cnc(NCc3ccc(Br)cc3)n2C)cc1	1.7
COc1cccc(C(=O)/C=c2\[nH]c(=O)/c(=C\c3ccccc3)s2)c1	0.93
Nc1cc(=O)[nH]c(=O)n1-c1ccccc1	-0.47
N#Cc1c(Cl)nsc1-c1ccccc1	-1.8
COC(=O)C1SCCN1S(=O)(=O)c1ccc(-c2cc(C(F)(F)F)on2)s1 (stereo not drawn)	-0.54
CCS(=O)(=O)c1ccc(O)c(NC(=O)CC(C)(C)CC(=O)O)c1	1.2
N#CCC(=O)NNC(=S)Nc1cc(C(F)(F)F)cc(C(F)(F)F)c1	0.01
CC(NS(=O)(=O)c1ccc(N)cc1)C(=O)O (stereo not drawn)	-0.74
COc1nc(OCCNS(=O)(=O)c2ccccc2)nc(N(C)C)n1	0.62
O=C(CSc1n[nH]c(=O)n1-c1ccc(OCc2ccccc2)cc1)c1ccccc1	-1
CC1=CCC2C(=O)N(c3ccc(N4CCOCC4)cc3)C(=O)C2C1 (stereo not drawn)	0.06
O=C(CS(=O)(=O)c1ccc(Cl)cc1)NO	-1.4
Cc1cc(C)nc(NS(=O)(=O)c2ccc(NCc3cc(Br)ccc3O)cc2)n1	10
CCOc1ccccc1N1C(=O)C2C(c3ccc(F)cc3)OC3(C(=O)c4ccccc4C3=O)C2C1=O (stereo not drawn)	-1.6
Cn1c(=O)c2c(nc(NCCCO)n2Cc2ccc(Cl)cc2)n(C)c1=O	3.6*
Cn1c(=O)c2cc3cc([N+](=O)[O-])ccc3nc2c2c(=O)n(-c3ccccc3)c(=O)n(-c3ccccc3)c21	-0.51
COC(=O)C1=C(C)NC2=C(C(=O)CC(c3ccc(OC)cc3)C2)C1c1ccc(OC)cc1 (stereo not drawn)	-1.5
Cc1ccc2c(c1)-c1cc(C)nn1C(c1ccc(O)cc1O)N2 (stereo not drawn)	3.7*
COc1ccc(C2Nc3ccccc3-c3cc(C)nn32)cc1OC (stereo not drawn)	3
SMILES	Dicer processing
CCCOc1ccc(C2c3c(oc4ccccc4c3=O)C(=O)N2c2ccccn2)cc1OCC (stereo not drawn)	4.4*
CCN(CC)c1ncc2c(=S)[nH]c(=S)[nH]c2n1	-0.96
CCCCCc1c(O)nc(SCCN2CCOCC2)n(-c2ccccc2)c1=O	3.3*
C=C(C)Cn1c(C2CC(=O)N(c3ccc(OCC)cc3)C2)nc2ccccc21 (stereo not drawn)	2.2
Cn1nc(C2CC2)cc1NC(=O)Nc1csc2ccccc12	-1.3
CCC(Nc1n[nH]c(=O)[nH]c1=O)C(=O)OC (stereo not drawn)	3.2*
O=C(c1ccccc1)c1cc(Cl)ccc1NC(=S)Nc1ccc(F)cc1	-0.55
CN(C)/C=C/C(=O)c1csc2ccccc12	3.5*
O=C(CSc1nc2ccccc2nc1N1CCOCC1)N1CCCc2ccccc21	3.4*
CCCCCC1(C(=O)OCC)CC(C)(c2csc(N)n2)OC1=O (stereo not drawn)	-0.97
Cc1ccc(S(=O)(=O)NNC(=S)NCc2ccccc2)cc1	-2.5
CCCCN1C(=O)C2(/C(=C(/O)c3ccc(C)cc3)C(=O)C(=O)N2CCCN(C)C)c2ccccc21 (stereo not drawn)	1.8
O=c1/c(=C/c2ccccc2Cl)sc2nc3ccccc3n12	-0.34
